# Assay results reported in PubChem BioAssay AID485297 (National Center for Advancing Translational Sciences (NCATS), 2010).
# The whole screen tested about 320,000 compounds, of which about 9,100 (2.8%) were called active. Inconclusive results (about 3%) are left out. Only a selection was taken, and actives are over-represented in it overall. Unmarked numbers belong to inactive results. Calls come from the whole dose curve; as a rule, active = well fitted activation curve with a large enough effect; inconclusive = small, poorly fitted or top-dose-only effect; inactive = no such curve, though single readings can be large or run the other way.
# Assay: qHTS Assay for Rab9 Promoter Activators; note: nearly all actives have a fitted effect of over 60% in size; for activation, negative = inhibition: % of control where 0% means no effect
# Settings: Huh7 Rab9 promoter-luciferase reporter, luminescence, 24 h; series mostly up to 9.22 µM; activation, negative = inhibition: at the top concentration
# How it was run: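 Huh7 reporter line, Rab9 promoter upstream of luciferase. Compound exposure 24 h at 37 °C in reduced-serum medium with 10% FBS. Read-out: luminescence.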
# Potency is the fitted concentration of half-maximal effect.
SMILES,"activation, negative = inhibition",Potency
COC(=O)C1CCN(CC(N)=O)CC1,0.0472%,–
OC(COc1ccc(F)cc1Cl)CN1CCc2ccccc2C1 (configuration not stated),2.79%,–
Cc1cccc(C)c1NC(=O)C(Cl)C(=O)c1ccccc1 (configuration not stated),0.571%,–
COc1ccc(/C=C/c2noc(-c3ccccc3OC(C)=O)n2)cc1,–,2240 nM (active)
COc1ccc(C(=O)N/N=c2\oc3ccccc3cc2C(N)=O)cc1,11%,–
CCn1c(SCC(=O)Nc2ccc3c(c2)OCCO3)nnc1C(C)C,0.546%,–
COc1ccc(CNC(=O)c2ccc(NS(=O)(=O)c3ccc4[nH]c(=O)[nH]c4c3)cc2)cc1OC,0.821%,–
Cc1cc(NC(=O)CSc2nnc(-c3ccc(Cl)s3)o2)no1,-1.01%,–
CN(C)CCN=c1cc(-c2ccccc2)oc2ccc(Cl)cc12,–,2820 nM (active)
C=CCN1C(=O)c2ccc(C(=O)N3CCC(C(=O)OCC)CC3)cc2C1=O,-0.533%,–
COc1cccc(OCCOc2cccc(/C=N/n3cnnc3)c2)c1,–,2820 nM (active)
CC(=O)c1ccc(N2CCN(C(=O)c3ccc(Cl)c(S(=O)(=O)NC4CC4)c3)CC2)c(F)c1,-4.16%,–
Cc1ccc(NC(=O)c2cc(-c3ccccc3O)n[nH]2)cc1C,–,2820 nM (active)
COc1ccc(C(=O)NCCSc2ccccc2C)cc1,–,794 nM (active)
Cc1cccc(NC(=O)CN2CCN(CC(=O)NCC3(N4CCCCC4)CCCCC3)CC2)c1C,-5.48%,–
CCN(c1cccc(C)c1)S(=O)(=O)c1ccc(-c2coc(C)n2)cc1,0.0972%,–
Cc1nn(C(C)C(=O)N2CCOCC2)c(=O)c2nn(-c3ccccc3)c(C)c12 (configuration not stated),-3.34%,–
CCN(CC(=O)NCc1ccc(Cl)cc1)C(=O)c1c(C)noc1C,-2.5%,–
Cc1cccc(Nc2nc(-c3ccccc3)cs2)n1,–,3980 nM (active)

SMILES,"activation, negative = inhibition",Potency
COC(=O)c1ccc(-c2c(-c3ccccc3)ncc3cc(OC)c(OC)cc23)cc1,1.03%,–
C[C@H](NC(=O)c1[nH]cnc1C(=O)Nc1nccs1)c1ccccc1,-3.31%,–
COc1ccccc1C(=O)NCC(=O)OCC(=O)Nc1nnc(-c2ccccc2)o1,-0.991%,–
COc1ccc2[nH]c(C(=O)Nc3ccccc3Cl)cc2c1,-0.505%,–
CCN(CC)c1nc(-c2ccccc2)cc(C(F)(F)F)c1C#N,-1.99%,–
CC(NC(=O)c1ccco1)C(=O)Nc1nc(-c2ccccn2)cs1 (configuration not stated),9.64%,–
C[C@H](NC(=O)c1ccccc1Cl)C(=O)OCC(=O)N1CCN(c2ccccc2)CC1,2.66%,–
Cc1ccc(NC(=O)CN(C)C(=O)c2cccc(S(=O)(=O)N3CCCC3)c2)cc1,1.79%,–
Cc1nc(Cl)cc(N/N=C/c2ccccc2)n1,21.6%,–
COc1cc2c(cc1OC)/C(=C/C(=O)c1ccc(NC(C)=O)cc1)NCC2,-2.71%,–
COc1nc(-c2ccc(Cl)cc2)ccc1-c1noc(-c2cccs2)n1,14.7%,–
Cc1ccc(S(=O)(=O)Nc2nc(CN3CCOCC3)nc3sc(C)c(C)c23)cc1,3.75%,–
COc1ccc(NC(=O)CSc2nc3ccccc3c(=O)n2C)cc1,-9.43%,–
CCCCN(CC(=O)Nc1cccc(S(=O)(=O)N2CCCC2)c1)Cc1nc2ccccc2c(=O)[nH]1,-5.14%,–
Cc1ccc(-n2nc3cc(Cl)c(NC(=O)c4ccco4)cc3n2)cc1,–,3550 nM (active)
Cc1cc2oc(C(=O)Nc3c(C)n(C)n(-c4ccccc4)c3=O)c(C)c2cc1Cl,-5.97%,–
c1ccc2sc(NN=C3CCCC3)nc2c1,–,631 nM (active)
CCOc1ccc(NC(=O)COC(=O)C2CCC(=O)N2)c([N+](=O)[O-])c1 (configuration not stated),6.59%,–
Cc1cc(C#N)c(SCC(N)=O)nc1-c1ccc(F)cc1,-4.05%,–

SMILES,"activation, negative = inhibition",Potency
O=C(Nc1cccc(C(=O)NC2CC2)c1)c1ccc(F)c(S(=O)(=O)N2CCOCC2)c1,1.23%,–
Cc1ccc(C(=O)Nc2ccc(C)c(S(=O)(=O)N(C)C)c2)s1,–,1000 nM (active)
O=C(CCNC(=O)c1ccccc1)Nc1nc2ccccc2s1,23%,–
Cc1nc2cc(-c3ccc(F)cc3)nn2c(N2CCOCC2)c1C,3.71%,–
Cn1c(NC(=O)c2ccccc2)nc2ccccc21,–,2820 nM (active)
COc1cccc(C(=O)Nc2ccc(N3CCCC3)cc2)c1,–,1120 nM (active)
COc1cccc(C2=CC(=O)C[C@H](c3ccc(OC)c(OC)c3)C2)c1,0.14%,–
N#Cc1c(NC(=O)C2CC(Cl)=CCC2C(=O)O)sc2c1CCCCC2 (configuration not stated),0.959%,–
CSCCC(NC(=O)c1ccccc1)C(=O)N1CCCCCCC1 (configuration not stated),-7.23%,–
COc1cc2ccccc2cc1C(=O)Nc1ccccc1C,5.13%,–
Cc1cccc(C(=O)O)c1[N+](=O)[O-],-4.76%,–
Cc1ccc(-n2nc3cc(C)c(NC(=O)c4cccnc4)cc3n2)cc1,–,3550 nM (active)
CC(=O)NC1C(Oc2ccc(C)cc2)OC2COC(c3ccco3)OC2C1O (configuration not stated),-3.88%,–
CN1CCCC(OC(=O)COc2ccc(Br)cc2)C1 (configuration not stated),0.13%,–
COc1ccc(OCC(=O)Nc2nnc(-c3ccco3)s2)cc1,-2.66%,–
Cc1ccccc1NC(=O)Cc1nc(COC(=O)c2ccc(C(F)(F)F)cc2)cs1,1.76%,–
C=CCN1C(=O)C(Cc2cccc(Cl)c2)S/C1=N/N=C/c1ccco1 (configuration not stated),-2.42%,–
CC1(C)O[C@@H]2[C@H](O1)[C@@H](COS(=O)(=O)O)O[C@H]2n1ccc(=O)[nH]c1=O,0.343%,–
Cc1ccccc1NC(=O)NNC(=O)OC(C)(C)C,-1.38%,–
